HT1080 IDH1KD tx: qHTS for induction of synthetic lethality in tumor cells producing 2HG: qHTS for the HT-1080-IDH1KD cell line. HT-1080 IDH1 knockdown viability, ATP luminescence, 48 h. Potency, µM (top dose mostly 46.1 µM), most hits filed as cytotoxic. 360,000 compounds, 2% hits
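Luminescent ATP read-out (CellTiter-Glo, 10 min at room temperature) after 48 h compound exposure at 37 °C gave viability of IDH1-knockdown HT-1080 cells. Activity was normalised to DMSO and cell-free wells, then fitted as concentration-response curves.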
TGFb inhibitor: qHTS for Inhibitors of TGF-b | Potency, µM (titrated, usually from 46.1 µM), most hits filed as inhibitors | 410,000 compounds, 1.2% hits | HepG2 CAGA-GFP TGF-b/SMAD3 reporter, GFP fluorescence, 18 h; TGF-beta stimulated, 500 pg/mL final; note: nearly all actives have a fitted effect of over 65% in size
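HEPG2 CAGA-GFP, 1000 cells/well; 2 h settle, 37 C; cpd via pin tool; TGF-b 500 pg/mL final; 18 h, 37 C; GFP imaging ex488/em500-530; %Activity normalised to -TGF-b and +DMSO controls; CRC fit, curve class.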
HT1080NT lethal: qHTS for induction of synthetic lethality in tumor cells producing 2HG: qHTS for the HT-1080-NT fibrosarcoma cell line. 360,000 compounds, 1.6% hits. Potency, µM (titrated, usually from 46.1 µM), actives largely listed as cytotoxic. HT-1080-NT fibrosarcoma viability, CellTiter-Glo ATP luminescence, 48 h. AID 686970, 2013;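 note: NT is the 2HG producing partner of a matched IDH1 knockdown line; nearly all actives have a fitted effect of over 55% in size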
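HT-1080-NT; 750 cells/well; 5% FBS RPMI; 48 h compound, 37 degrees C; CellTiter-Glo luminescence; curve fitting and curve-class assignment.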
DT40 TDP1 CPT: qHTS for Inhibitors of human tyrosyl-DNA phosphodiesterase 1 (TDP1): qHTS in cells in presence of CPT | chicken DT40 Tdp1-/-;hTDP1 cells + 20 nM CPT, ATP luminescence, 48 h | AID 686979, 2013 | Potency, µM (highest dose often 46.2 µM), most hits filed as inhibitors | 420,000 compounds, 12% hits; note: nearly all actives have a fitted effect of over 55% in size
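Cell growth measured by CellTiter-Glo luminescence after a minimum 48 h, 37 C compound exposure with 20 nM CPT in Tdp1-knockout DT40 cells stably expressing hTDP1, seeded 400/well; qHTS titration format.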
DT40 TDP1 no CPT: qHTS for Inhibitors of human tyrosyl-DNA phosphodiesterase 1 (TDP1): qHTS in cells in absence of CPT; AID 686978, 2013; 420,000 compounds, 15% hits; Potency, µM (doses to about 46.2 µM), hits mostly inhibitors; DT40 Tdp1-/- hTDP1 cells, no CPT, ATP luminescence, 48 h; note: nearly all actives have a fitted effect of over 55% in size
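DT40 Tdp1-/-;hTDP1 cells, no CPT (DMSO vehicle only), 400 cells/well; compounds pin-transferred; ≥48 hr, 37 °C; CellTiter-Glo 30 min RT dark, luminescence read.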
HepG2 tox: qHTS for Inhibitors of TGF-b: Cytotox Counterscreen; HepG2 CAGA-GFP viability, ATP luminescence, 18 h; Potency, µM (top dose mostly 46.1 µM), actives largely listed as cytotoxic; 410,000 compounds, 0.76% hits
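HepG2 CAGA-GFP cells (1000/well, DMEM with 1% FBS) received compound, then TGF-beta at 500 pg/mL final, and were incubated 18 hours at 37 degrees C. Viability was read by CellTiter-Glo luminescence. Media-only wells were set as complete cell-killing and DMSO as no toxicity.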
Each line names hits and unclear results; the compound was inactive in the other large screens. Rows were chosen to be rich in hits. Some 17% of all compounds tested hit in one or more screens of this group. Calls come from the whole dose curve; as a rule, active = well fitted curve in the direction sought with a large enough effect; inconclusive = small, poorly fitted or top-dose-only effect, or another doubt; inactive = no such curve, though single readings can be large; an effect the other way counts as inactive or inconclusive.

O=C(Nc1ccccc1)c1ccc(F)c(S(=O)(=O)N2CCOCC2)c1	none
O=C(Cn1cc(SCc2ccccc2F)c2ccccc21)N1CCCCCC1	TGFb inhibitor inconclusive, DT40 TDP1 CPT 23.1µM, DT40 TDP1 no CPT inconclusive (no result: HT1080 IDH1KD tx, HT1080NT lethal)
CCOc1ccccc1CN1CCN(Cc2cc3ccccc3[nH]2)CC1CCO (configuration not stated)	HT1080 IDH1KD tx inconclusive, HT1080NT lethal 23µM, DT40 TDP1 CPT inconclusive, DT40 TDP1 no CPT inconclusive
Cc1cc(C)c(C)c(S(=O)(=O)N2CCN(CC(=O)Nc3sccc3C#N)CC2)c1C	HT1080 IDH1KD tx inconclusive, TGFb inhibitor inconclusive, DT40 TDP1 CPT 26µM, DT40 TDP1 no CPT inconclusive
CCOC(=O)CSc1nc2c(sc3ccccc32)c(=O)n1CCc1ccccc1	TGFb inhibitor inconclusive, DT40 TDP1 no CPT inconclusive (no result: HT1080 IDH1KD tx, HT1080NT lethal)
Cc1ccc(C(=O)CCNc2ccc(Br)cc2)o1	DT40 TDP1 CPT 13µM, DT40 TDP1 no CPT 13µM
COC(=O)Cn1cnc(=O)c(C#N)c1/C=C/N(C)C	none
CCCCn1nnnc1C(c1ccccc1)N1CCN(C)CC1 (configuration not stated)	none (no result: TGFb inhibitor, HepG2 tox)
C/C(=N\NC(=O)c1ccn(C)n1)c1ccco1	none
CCCOC(=O)c1ccc(-c2ccc(C=O)o2)cc1	DT40 TDP1 no CPT inconclusive
Cc1ccc(SCc2cc(=O)[nH]c(Nc3nc(C)c4cccc(C)c4n3)n2)cc1	DT40 TDP1 CPT inconclusive, DT40 TDP1 no CPT 16µM
O=C(C1CCCN(S(=O)(=O)c2cccc3nonc23)C1)N1CCC(Cc2ccccc2)CC1 (configuration not stated)	DT40 TDP1 CPT 21µM, DT40 TDP1 no CPT 18µM
CCCCNC(=O)CN1C(=O)NC2(CCCc3ccccc32)C1=O (configuration not stated)	none
CCN1CC=C2C(C1)C(c1ccc(Cl)s1)C(C#N)=C(N)C2(C#N)C#N (configuration not stated)	DT40 TDP1 CPT 16µM, DT40 TDP1 no CPT inconclusive
N#Cc1ccsc1NC(=O)CN1CCN(c2ccc(O)cc2)CC1	HT1080NT lethal inconclusive, DT40 TDP1 CPT inconclusive, DT40 TDP1 no CPT 10µM
CC[C@]12c3[nH]c4ccccc4c3CCN1C(=O)C(CC(=O)NC/C=C(\C)CCC=C(C)C)C[C@@H]2C(=O)N1CCN(C(=O)c2ccco2)CC1 (some centres not stated)	HT1080 IDH1KD tx inconclusive, TGFb inhibitor inconclusive, DT40 TDP1 CPT 16.4µM, DT40 TDP1 no CPT inconclusive
CCc1ccc(NC(=O)C(=O)NCC(c2cccnc2)N2CCN(c3ccc(F)cc3)CC2)cc1 (configuration not stated)	DT40 TDP1 CPT inconclusive, DT40 TDP1 no CPT 3.7µM (no result: HT1080 IDH1KD tx, HT1080NT lethal)
Cc1ccc(CCNC(=O)Cn2ccc3cc(S(=O)(=O)N4CCCC4)ccc32)cc1	DT40 TDP1 CPT inconclusive, DT40 TDP1 no CPT 23.1µM
Cc1ccc(NS(=O)(=O)c2ccc3oc(=O)c4ncn(C)c4c3c2)cc1C	none (no result: HT1080 IDH1KD tx, HT1080NT lethal)
CC(=O)OCCCN1c2ccccc2Nc2nnc(-c3ccccc3)cc21	DT40 TDP1 CPT inconclusive, DT40 TDP1 no CPT inconclusive
NC(=O)Cc1ncc(C(F)(F)F)cc1Cl	none
CN(C)c1ccc(/C=N/NC(=O)c2ccc3c(c2)OCO3)cc1	none
O=C(NCC1CCCCC1)C1(CC2CC(c3cccc(Br)c3)=NO2)CCNCC1 (configuration not stated)	TGFb inhibitor inconclusive, DT40 TDP1 CPT 16.4µM, DT40 TDP1 no CPT 16.4µM, HepG2 tox 15.8µM
CC(=O)c1ccc(S(=O)(=O)N2CCN(c3nn(C)c(=O)n(C)c3=O)CC2)cc1	none
Cc1noc(C)c1CSc1nc2ccccc2nc1NS(=O)(=O)c1ccc(Cl)cc1	HT1080 IDH1KD tx inconclusive, TGFb inhibitor 7.9µM, HT1080NT lethal inconclusive, DT40 TDP1 CPT 15µM, DT40 TDP1 no CPT 12µM
Cc1cnc(C(=O)N2CCCC(C(=O)c3ccc(C(C)(C)C)cc3)C2)cn1 (configuration not stated)	DT40 TDP1 CPT inconclusive, DT40 TDP1 no CPT 23.1µM
CCOC(=O)c1c(NC(=O)/C=C/c2ccc(C)cc2)sc2c1CCCC2	none (no result: HT1080 IDH1KD tx, HT1080NT lethal)
CC(=O)N(Cc1ccc2c(c1)OCO2)Cc1cc2ccc(C)cc2nc1-c1cccc(C)c1	DT40 TDP1 CPT inconclusive, DT40 TDP1 no CPT 0.46µM (no result: HT1080 IDH1KD tx, TGFb inhibitor, HT1080NT lethal, HepG2 tox)
CC(=O)c1cn(CCOc2cc(C)ccc2C)c2ccccc12	HT1080 IDH1KD tx 9.2µM, HT1080NT lethal inconclusive, DT40 TDP1 CPT 3.7µM, DT40 TDP1 no CPT 4.1µM
CC1CCc2c(sc(NC(=O)Cc3ccccc3)c2C(=O)Nc2ccc(Cl)cc2)C1 (configuration not stated)	DT40 TDP1 CPT 14.6µM, DT40 TDP1 no CPT inconclusive (no result: HT1080 IDH1KD tx, HT1080NT lethal)
CCSc1nnc(-c2cccc(S(=O)(=O)N(CC)CC)c2)n1Cc1ccccc1	HT1080NT lethal inconclusive, DT40 TDP1 CPT 11µM, DT40 TDP1 no CPT 18µM
Cc1ccc(NC(=O)N2CCOCC2)cc1NC(=O)N1CCOCC1	none
CC(C)Oc1ccc(C(=O)N/N=C/c2ccc(-c3ccc(S(=O)(=O)Nc4ncccn4)cc3)o2)cc1	TGFb inhibitor inconclusive
O=C(Nc1nc2c(F)cccc2s1)c1ccc([N+](=O)[O-])o1	DT40 TDP1 CPT 13µM, DT40 TDP1 no CPT 16µM
COc1ccc(NC(=O)c2c(NC(=O)C(F)(F)F)sc3c2CCCCC3)cc1	TGFb inhibitor inconclusive, DT40 TDP1 CPT inconclusive, DT40 TDP1 no CPT 18.4µM (no result: HT1080 IDH1KD tx, HT1080NT lethal)
O=C1CC(N2CCOCC2)C(=O)N1c1cccc(Cl)c1 (configuration not stated)	none
Nc1c(C(=O)Nc2ccc3c(c2)OCCO3)nnn1Cc1cccc(Cl)c1	HT1080 IDH1KD tx inconclusive, HT1080NT lethal inconclusive, DT40 TDP1 CPT inconclusive, DT40 TDP1 no CPT 16µM
c1ccc(-c2nnc(SCC3CCCCO3)nc2-c2ccccc2)cc1 (configuration not stated)	DT40 TDP1 CPT inconclusive, DT40 TDP1 no CPT inconclusive

Source: PubChem BioAssay (National Center for Advancing Translational Sciences (NCATS))
